Results as given in PubChem BioAssay AID1159580 (chemical genetic matrix, 2015).
In all, about 5,500 compounds went through this assay and about 2,000 (36%) were called active. Not shown: some 18% with an inconclusive outcome. No stated cut-off is given here; in the data, active means normalized growth mostly below about 0.91 (no sharp cut-off); inconclusive means no clear call, values can overlap the other calls; inactive means mostly above about 0.92. The list shows a part of the results.

Test: chemical genetic growth profiling, strain panel (AID 1159580);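 further: tested at 20 µM; growth read once vehicle control cultures reached saturation at 30 °C; 1 = growth at the plate median or of vehicle wells; lower values mean less growth of the strain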
Details: S. cerevisiae deletion strains, growth OD

Measured: normalized growth

CC(C)(C)c1ccc(C(=O)Nc2ccc(C(F)(F)F)cc2)s1
active: locus YHR030C, strain SLT2, active compounds read low 0.821
inactive: locus YAR019C, strain CDC15, active compounds read low 0.985 | locus YBL105C, strain PKC1, active compounds read low 0.991 | locus YBR135W, strain CKS1, active compounds read low 0.994 | locus YBR136W, strain MEC1, active compounds read low 0.972 | locus YBR160W, strain CDC28, active compounds read low 0.984 | locus YDL017W, strain CDC7, active compounds read low 0.997 | locus YDL028C, strain MPS1, active compounds read low 0.967 | locus YDL101C, strain DUN1, active compounds read low 1.01 | locus YDL108W, strain KIN28, active compounds read low 0.972 | locus YDL132W, strain cdc53, active compounds read low 0.988 | locus YDL214C, strain PRR2, active compounds read low 0.952 | locus YDR052C, strain DBF4, active compounds read low 0.996 | locus YDR054C, strain cdc34, active compounds read low 0.989 | locus YDR226W, strain ADK1, active compounds read low 0.976 | locus YDR477W, strain SNF1, active compounds read low 0.952 | locus YER123W, strain YCK3, active compounds read low 0.968 | locus YER133W, strain GLC7, active compounds read low 0.977 | locus YFL009W, strain cdc4, active compounds read low 0.976 | locus YFL029C, strain CAK1, active compounds read low 0.987 | locus YFR003C, strain YPI1, active compounds read low 0.999 | locus YFR019W, strain FAB1, active compounds read low 0.972 | locus YFR028C, strain CDC14, active compounds read low 0.985 | locus YGR040W, strain KSS1, active compounds read low 0.954 | locus YGR052W, strain FMP48, active compounds read low 1 | locus YGR092W, strain DBF2, active compounds read low 0.966 | locus YHR079C, strain IRE1, active compounds read low 0.963 | locus YHR082C, strain KSP1, active compounds read low 0.991 | locus YHR205W, strain SCH9, active compounds read low 0.92 | locus YIL147C, strain SLN1, active compounds read low 0.989 | locus YJL095W, strain BCK1, active compounds read low 0.957 | locus YJL128C, strain PBS2, active compounds read low 0.943 | locus YJL157C, strain FAR1, active compounds read low 0.976 | locus YJR016C, strain ILV3, active compounds read low 0.996 | locus YJR066W, strain TOR1 (second series), active compounds read low 0.967 | locus YJR066W, strain TOR1, active compounds read low 0.929 | locus YKL048C, strain ELM1, active compounds read low 0.988 | locus YKL067W, strain YNK1, active compounds read low 0.944 | locus YKL101W, strain HSL1, active compounds read low 0.935 | locus YKL193C, strain SDS22, active compounds read low 0.986 | locus YKL203C, strain TOR2, active compounds read low 1.05 | locus YLR113W, strain HOG1, active compounds read low 0.863 | locus YLR133W, strain CKI1, active compounds read low 0.971 | locus YLR403W, strain SFP1, active compounds read low 0.974 | locus YML070W, strain DAK1, active compounds read low 0.944 | locus YMR001C, strain CDC5, active compounds read low 0.995 | locus YMR205C, strain PFK2 (second series), active compounds read low 0.975 | locus YMR277W, strain FCP1, active compounds read low 0.966 | locus YNL006W, strain LST8, active compounds read low 0.981 | locus YNL020C, strain ARK1, active compounds read low 0.973 | locus YNL161W, strain CBK1, active compounds read low 0.985 | locus YNL183C, strain NPR1, active compounds read low 1.01 | locus YNL207W, strain RIO2, active compounds read low 0.991 | locus YNL222W, strain SSU72, active compounds read low 0.988 | locus YNL307C, strain MCK1 (second series), active compounds read low 0.99 | locus YOL078W, strain AVO1, active compounds read low 0.989 | locus YOL136C, strain PFK27, active compounds read low 0.939 | locus YOR061W, strain CKA2, active compounds read low 1 | locus YOR119C, strain RIO1, active compounds read low 0.993 | locus YOR231W, strain MKK1, active compounds read low 0.925 | locus YOR329C, strain SCD5, active compounds read low 0.999 | locus YPL031C, strain PHO85, active compounds read low 0.977 | locus YPL153C, strain RAD53, active compounds read low 0.951 | locus YPL204W, strain HRR25, active compounds read low 0.951 | locus YPL209C, strain IPL1, active compounds read low 0.991 | locus YPL256C, strain CLN2, active compounds read low 0.899 | locus YPR025C, strain CCL1, active compounds read low 1 | locus YPR106W, strain ISR1, active compounds read low 0.98 | locus YPR111W, strain DBF20, active compounds read low 0.955 | strain NNK1, active compounds read low 0.98 | strain TSCII, active compounds read low 0.983
